# In PubChem BioAssay AID2449 (National Center for Advancing Translational Sciences (NCATS), 2010):
# The other results are listed elsewhere or left out. Inconclusive results are not listed. The source made the active and inactive calls. Calls come from the whole dose curve.
# Target: Peroxisome proliferator-activated receptor gamma (Homo sapiens) (UniProt P37231)
# Test: PPAR gamma Selectivity Assay For Inhibitors of the Interaction of Thyroid Hormone Receptor and Steroid Receptor Coregulator 2
# Settings: PPARg LBD / Texas Red DRIP-2 peptide, fluorescence polarization, 3 h
# Source text: NIH Molecular Libraries Probe Production Network [MLPCN] NIH Chemical Genomics Center [NCGC] MLPCN Grant: DK058080 Assay Provider: R. Kip Guy, St. Jude Children's Research Hospital NCGC Assay Overview: Thyroid receptor (TR) regulates many homeostatic processes including basal metabolism, cardiovascular function, body weight, and lipid trafficking. TR modulators are potential therapeutics for obesity and hyperlipidemias but current thyroid analogs have undesirable side effects, particularly cardiac stimulation. This secondary assay characterized compounds identified in the qHTS for Inhibitors of the Interaction of Thyroid Hormone Receptor and Steroid Receptor Coregulator 2 (PubChem AID 1485) for selectivity against PPAR gamma. […] Small molecule inhibitors that block the interaction of PPAR and DRIP-2 are detected by a decrease in fluorescence polarization. […]
# NCGC Assay Protocol Summary: Twenty uL/well 2 uM PPAR gamma and 10 nM Tx-DRIP-2 peptide in protein buffer (20 mM TRIS, pH 7.5, 100 mM NaCl, 0.01% NP-40, 20 uM roziglitazone, and 4% DMSO) was dispensed into black solid 384-well plates (Costar 3710) using a Biomek FX (Beckman Coulter) liquid handling system. […] The plates were read by an Envision (Perkin Elmer) to detect Texas Red polarization of Tx-DRIP-2 (555 nm excitation and 632 nm emission).
# Chain of Peroxisome proliferator-activated receptor gamma (Homo sapiens) (P37231 whole entry, looked up): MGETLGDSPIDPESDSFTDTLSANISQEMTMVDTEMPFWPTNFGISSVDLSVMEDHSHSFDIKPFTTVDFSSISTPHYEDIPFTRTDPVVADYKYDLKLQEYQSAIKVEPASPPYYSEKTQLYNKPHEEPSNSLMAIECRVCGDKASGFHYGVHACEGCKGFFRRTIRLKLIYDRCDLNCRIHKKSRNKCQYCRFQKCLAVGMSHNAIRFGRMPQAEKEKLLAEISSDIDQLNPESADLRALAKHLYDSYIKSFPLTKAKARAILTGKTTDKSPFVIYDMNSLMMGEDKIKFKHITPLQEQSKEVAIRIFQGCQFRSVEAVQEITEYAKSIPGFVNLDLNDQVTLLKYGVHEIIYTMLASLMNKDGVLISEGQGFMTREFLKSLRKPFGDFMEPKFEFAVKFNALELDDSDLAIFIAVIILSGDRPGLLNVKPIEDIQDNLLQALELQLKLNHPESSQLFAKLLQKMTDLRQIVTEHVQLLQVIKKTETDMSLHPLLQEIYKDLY
row,Compound,outcome
1,O=C(COC(=O)c1cccc([N+](=O)[O-])c1)NC1C2CC3CC(C2)CC1C3 (stereo unspecified),inactive
